# About 2,000 (36%) of roughly 5,500 compounds were called active. About 18% were inconclusive and are not listed. This is one part of the list. Unmarked numbers belong to inactive results. No stated cut-off is given here; in the data, active means normalized growth mostly below about 0.91 (no sharp cut-off); inconclusive means no clear call, values can overlap the other calls; inactive means mostly above about 0.92.
# Assay: chemical genetic growth profiling, strain panel (AID 1159580);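 further: tested at 20 µM; growth read once vehicle control cultures reached saturation at 30 °C; 1 = growth at the plate median or of vehicle wells; lower values mean less growth of the strain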
# Settings: growth OD
# [1] = S. cerevisiae deletion strains, locus YGR229C, strain SMI1, hits give low values
# [2] = S. cerevisiae deletion strains, locus YMR307W, strain GAS1, hits give low values
# [3] = S. cerevisiae deletion strains, locus YNL153C, strain GIM3, hits give low values
smiles,measurement,setting,value
Nc1nc2c(nc(Br)n2C2OC3COP(=O)(O)O[C@@H]3C2O)c(=O)[nH]1 (stereo not given in full),normalized growth,"S. cerevisiae deletion strains, locus YAL040C, strain CLN3, hits give low values",0.947
same,normalized growth,"S. cerevisiae deletion strains, locus YDR363W, strain ESC2, hits give low values",0.993
same,normalized growth,"S. cerevisiae deletion strains, locus YER002W, strain NOP16, hits give low values",1.02
same,normalized growth,[1],1.02
same,normalized growth,[2],0.998
same,normalized growth,[3],1.05
same,normalized growth,"S. cerevisiae deletion strains, locus YNL175C, strain NOP13, hits give low values",1.02
same,normalized growth,"S. cerevisiae deletion strains, locus YNL197C, strain WHI3, hits give low values",1.01
same,normalized growth,"S. cerevisiae deletion strains, locus YNL224C, strain SQS1, hits give low values",1.02
same,normalized growth,"S. cerevisiae deletion strains, locus YOR083W, strain WHI5 (second series), hits give low values",1.02
COc1cc(OC)cc(OC)c1,normalized growth,"S. cerevisiae deletion strains, locus YAL013W, strain DEP1, hits give low values",1.01
same,normalized growth,"S. cerevisiae deletion strains, locus YBR021W, strain FUR4, hits give low values",1.02
same,normalized growth,"S. cerevisiae deletion strains, locus YBR229C, strain ROT2, hits give low values",1.01
same,normalized growth,"S. cerevisiae deletion strains, locus YCL029C, strain bik1, hits give low values",0.743 (active)
same,normalized growth,"S. cerevisiae deletion strains, locus YDL035C, strain GPR1, hits give low values",1.02
same,normalized growth,"S. cerevisiae deletion strains, locus YDL074C, strain BRE1, hits give low values",1.01
same,normalized growth,"S. cerevisiae deletion strains, locus YDL101C, strain DUN1, hits give low values",1
same,normalized growth,"S. cerevisiae deletion strains, locus YDL134C, strain PPH21, hits give low values",1
same,normalized growth,"S. cerevisiae deletion strains, locus YDL185W, strain tfp1, hits give low values",0.982
same,normalized growth,"S. cerevisiae deletion strains, locus YDL192W, strain arf1, hits give low values",0.102 (active)
same,normalized growth,"S. cerevisiae deletion strains, locus YDR101C, strain arx1, hits give low values",0.529 (active)
same,normalized growth,"S. cerevisiae deletion strains, locus YDR150W, strain NUM1, hits give low values",1.01
same,normalized growth,"S. cerevisiae deletion strains, locus YDR162C, strain NBP2, hits give low values",1.02
same,normalized growth,"S. cerevisiae deletion strains, locus YDR318W, strain mcm21, hits give low values",0.0697 (active)
same,normalized growth,"S. cerevisiae deletion strains, locus YDR388W, hits give low values",0.0643 (active)
same,normalized growth,"S. cerevisiae deletion strains, locus YDR502C, strain sam2, hits give low values",0.159 (active)
same,normalized growth,"S. cerevisiae deletion strains, locus YEL061C, strain CIN8, hits give low values",1
same,normalized growth,"S. cerevisiae deletion strains, locus YER110C, hits give low values",0.305 (active)
same,normalized growth,"S. cerevisiae deletion strains, locus YER155C, strain BEM2, hits give low values",1.01
same,normalized growth,"S. cerevisiae deletion strains, locus YER167W, strain BCK2, hits give low values",1.01
same,normalized growth,"S. cerevisiae deletion strains, locus YGL078C, strain dbp3, hits give low values",0.299 (active)
same,normalized growth,"S. cerevisiae deletion strains, locus YGL086W, strain mad1, hits give low values",0.0586 (active)
same,normalized growth,"S. cerevisiae deletion strains, locus YGL248W, strain PDE1, hits give low values",1.01
same,normalized growth,"S. cerevisiae deletion strains, locus YGR078C, strain PAC10, hits give low values",1.01
same,normalized growth,"S. cerevisiae deletion strains, locus YGR135W, strain pre9, hits give low values",0.0735 (active)
same,normalized growth,[1],1
same,normalized growth,"S. cerevisiae deletion strains, locus YGR252W, strain gcn5, hits give low values",0.24 (active)
same,normalized growth,"S. cerevisiae deletion strains, locus YHR030C, strain SLT2, hits give low values",1.01
same,normalized growth,"S. cerevisiae deletion strains, locus YHR079C, strain IRE1 (second series), hits give low values",0.598 (active)
same,normalized growth,"S. cerevisiae deletion strains, locus YHR094C, strain hxt1, hits give low values",0.147 (active)
same,normalized growth,"S. cerevisiae deletion strains, locus YHR129C, strain ARP1, hits give low values",1.01
same,normalized growth,"S. cerevisiae deletion strains, locus YHR200W, strain rpn10, hits give low values",0.124 (active)
same,normalized growth,"S. cerevisiae deletion strains, locus YIL066C, strain RNR3, hits give low values",1.01
same,normalized growth,"S. cerevisiae deletion strains, locus YIL073C, strain SPO22, hits give low values",1
same,normalized growth,"S. cerevisiae deletion strains, locus YIL125W, strain kgd1, hits give low values",0.263 (active)
same,normalized growth,"S. cerevisiae deletion strains, locus YIR030C, strain dcg1, hits give low values",0.317 (active)
same,normalized growth,"S. cerevisiae deletion strains, locus YJL095W, strain BCK1, hits give low values",1.01
same,normalized growth,"S. cerevisiae deletion strains, locus YJL134W, strain LCB3, hits give low values",1
same,normalized growth,"S. cerevisiae deletion strains, locus YJL168C, strain set2, hits give low values",0.206 (active)
same,normalized growth,"S. cerevisiae deletion strains, locus YJL187C, strain SWE1 (second series), hits give low values",1.02
same,normalized growth,"S. cerevisiae deletion strains, locus YJR043C, strain POL32, hits give low values",0.994
same,normalized growth,"S. cerevisiae deletion strains, locus YJR075W, strain HOC1, hits give low values",1
same,normalized growth,"S. cerevisiae deletion strains, locus YKL009W, strain mrt4, hits give low values",0.898
same,normalized growth,"S. cerevisiae deletion strains, locus YKL068W, hits give low values",1
same,normalized growth,"S. cerevisiae deletion strains, locus YKL085W, strain MDH1 (second series), hits give low values",0.211 (active)
same,normalized growth,"S. cerevisiae deletion strains, locus YKL085W, strain MDH1, hits give low values",0.211 (active)
same,normalized growth,"S. cerevisiae deletion strains, locus YKL190W, strain CNB1, hits give low values",1.01
same,normalized growth,"S. cerevisiae deletion strains, locus YKR001C, strain vps1, hits give low values",0.127 (active)
same,normalized growth,"S. cerevisiae deletion strains, locus YLR039C, strain RIC1, hits give low values",1.01
same,normalized growth,"S. cerevisiae deletion strains, locus YLR058C, strain SHM2, hits give low values",1.01
same,normalized growth,"S. cerevisiae deletion strains, locus YLR102C, strain apc9, hits give low values",0.106 (active)
same,normalized growth,"S. cerevisiae deletion strains, locus YLR262C, strain YPT6, hits give low values",1.04
same,normalized growth,"S. cerevisiae deletion strains, locus YLR268W, strain sec22, hits give low values",0.0897 (active)
same,normalized growth,"S. cerevisiae deletion strains, locus YLR330W, strain CHS5, hits give low values",1
same,normalized growth,"S. cerevisiae deletion strains, locus YLR342W, strain FKS1 (second series), hits give low values",0.983
same,normalized growth,"S. cerevisiae deletion strains, locus YLR371W, strain rom2, hits give low values",0.0926 (active)
same,normalized growth,"S. cerevisiae deletion strains, locus YLR418C, strain cdc73, hits give low values",0.104 (active)
same,normalized growth,"S. cerevisiae deletion strains, locus YML016C, strain PPZ1, hits give low values",1
same,normalized growth,"S. cerevisiae deletion strains, locus YML032C, strain rad52, hits give low values",0.853 (active)
same,normalized growth,"S. cerevisiae deletion strains, locus YML124C, strain tub3, hits give low values",0.181 (active)
same,normalized growth,"S. cerevisiae deletion strains, locus YMR078C, strain ctf18, hits give low values",0.231 (active)
same,normalized growth,"S. cerevisiae deletion strains, locus YMR223W, strain ubp8, hits give low values",0.0875 (active)
same,normalized growth,"S. cerevisiae deletion strains, locus YMR263W, strain SAP30, hits give low values",1.02
same,normalized growth,[2],0.961
same,normalized growth,"S. cerevisiae deletion strains, locus YNL067W, strain RPL9B, hits give low values",1.02
same,normalized growth,"S. cerevisiae deletion strains, locus YNL128W, strain TEP1, hits give low values",1.02
same,normalized growth,[3],1.02
same,normalized growth,"S. cerevisiae deletion strains, locus YNL233W, strain BNI4, hits give low values",1.02
same,normalized growth,"S. cerevisiae deletion strains, locus YNL250W, strain rad50, hits give low values",0.725 (active)
same,normalized growth,"S. cerevisiae deletion strains, locus YNL271C, strain bni1, hits give low values",0.351 (active)
same,normalized growth,"S. cerevisiae deletion strains, locus YNL298W, strain CLA4, hits give low values",0.725 (active)
same,normalized growth,"S. cerevisiae deletion strains, locus YNL307C, strain MCK1, hits give low values",0.0671 (active)
same,normalized growth,"S. cerevisiae deletion strains, locus YNL322C, strain KRE1, hits give low values",1.01
same,normalized growth,"S. cerevisiae deletion strains, locus YNR052C, strain pop2, hits give low values",1
same,normalized growth,"S. cerevisiae deletion strains, locus YOL006C, strain TOP1, hits give low values",0.948
same,normalized growth,"S. cerevisiae deletion strains, locus YOL147C, strain pex11, hits give low values",0.838 (active)
same,normalized growth,"S. cerevisiae deletion strains, locus YOR061W, strain CKA2, hits give low values",1
same,normalized growth,"S. cerevisiae deletion strains, locus YOR069W, strain VPS5, hits give low values",1
same,normalized growth,"S. cerevisiae deletion strains, locus YOR136W, strain idh2, hits give low values",0.104 (active)
same,normalized growth,"S. cerevisiae deletion strains, locus YOR144C, strain elg1, hits give low values",0.997
same,normalized growth,"S. cerevisiae deletion strains, locus YOR184W, strain ser1, hits give low values",0.0729 (active)
same,normalized growth,"S. cerevisiae deletion strains, locus YOR316C, strain cot1, hits give low values",0.096 (active)
same,normalized growth,"S. cerevisiae deletion strains, locus YPL055C, strain LGE1, hits give low values",1.02
same,normalized growth,"S. cerevisiae deletion strains, locus YPL241C, strain CIN2, hits give low values",1.01
same,normalized growth,"S. cerevisiae deletion strains, locus YPR119W, strain clb2, hits give low values",0.169 (active)
same,normalized growth,"S. cerevisiae deletion strains, locus YPR141C, strain kar3, hits give low values",1.01
same,normalized growth,"S. cerevisiae deletion strains, locus YPR163C, strain tif3, hits give low values",0.0751 (active)
same,normalized growth,"S. cerevisiae deletion strains, locus YPR167C, strain met16, hits give low values",0.0964 (active)
same,normalized growth,"S. cerevisiae deletion strains, strain wtn01, hits give low values",0.0632 (active)
same,normalized growth,"S. cerevisiae strains, strain wild type, hits give low values",1.01

# Reference: PubChem BioAssay AID1159580 (chemical genetic matrix, 2015)
